“And” between values parts separate entries of the source, which are not always exact repeats. Equal values may be shown once. Inconclusive results are not listed. A call without a number means that no potency is given here. More than one record can exist for a structure, and the calls need not agree. The source made the active and inactive calls. Calls come from the whole dose curve; as a rule, active = well fitted curve in the direction sought with a large enough effect in the repeat runs; inconclusive = weak or mixed curves; inactive = no such curve, though single readings can be large; an effect the other way counts as inactive or inconclusive. Starred links: 1 amine or outer side, 2 acyl side, 3 side chain; linkers in the order of their positions; H or OH if unused. Positions of bridges follow the written chain, without caps; N, C: chain ends. Non-standard residues stand in square brackets, D forms with d. Residues, ends and D or L forms follow the SMILES beside them. Chains are numbered I, II in the order given. Actinocin(9to1) = Cc1c2oc3c(C)ccc(C(=O)[*:1])c3nc-2c(C(=O)[*:2])c(N)c1=O; NMeV = CN[C@H](C(=O)O)C(C)C; Sar = CNCC(=O)O
Columns and labels:
[1] = Human pregnane X receptor (PXR) small molecule agonists, qHTS cell viability counter screen (AID 1346977); note: nearly all actives have a fitted effect of over 50% in size; note: potency is the fitted concentration of half-maximal effect
Procedure, shortened: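 PXR-Luc HepG2, 2,000 cells/well, 5% charcoal-stripped FBS; 5hr settle; cpd 24hr, 37C/5% CO2; CellTiter-Fluor at 23hr, read 1hr later (fluorescence).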

[2] = Caspase-3/7 induction in HepG2 cells by small molecules, qHTS assay (AID 1346978); note: nearly all actives have a fitted effect of over 15% in size; note: potency is the fitted concentration of half-maximal effect
Procedure, shortened: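 Caspase-3/7 induction was measured by Caspase-Glo 3/7 luminescence (30 min, room temperature) after a 17 hr compound exposure of wild-type HepG2 cells seeded at 2,000 per well and pre-incubated 5 hr.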

[3] = Caspase-3/7 induction in CHO-K1 cells by small molecules, qHTS cell viability counter screen (AID 1346979); note: nearly all actives have a fitted effect of over 35% in size; note: potency is the fitted concentration of half-maximal effect
Procedure, shortened: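 Cells (CHO-K1, wild type) are plated at 1,500 per well and incubated 5hr. Test compounds in DMSO are then pinned in, followed by 16hr at 37C and 5% CO2. Viability is read by CellTiter-Fluor fluorescence after 1hr.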

[4] = Caspase-3/7 induction in CHO-K1 cells by small molecules, qHTS assay (AID 1346980); note: nearly all actives have a fitted effect of over 15% in size; note: potency is the fitted concentration of half-maximal effect
Procedure, shortened: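 Luminescent Caspase-Glo 3/7 read (30min, room temperature) quantified apoptosis induction. Cells were wild-type CHO-K1, treated with compound for 17hr at 37 C and 5% CO2.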

[5] = Caspase-3/7 induction in HepG2 cells by small molecules, qHTS cell viability counter screen (AID 1346981); note: nearly all actives have a fitted effect of over 30% in size; note: potency is the fitted concentration of half-maximal effect; for activity change, negative = cytotoxicity: series mostly up to about 92 µM
Procedure, shortened: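 Multiplexed with the caspase-3/7 assay: HepG2 cells, 16 hr compound treatment, CellTiter-Fluor viability detection by fluorescence.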

[6] = target: Nuclear receptor subfamily 1 group I member 2 (Homo sapiens) (UniProt O75469); assay: Human pregnane X receptor (PXR) small molecule agonists, qHTS assay (AID 1346982); note: nearly all actives have a fitted effect of over 35% in size; note: potency is the fitted concentration of half-maximal effect
Procedure, shortened: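 We seeded PXR-Luc HepG2 cells in assay medium containing 5% charcoal-stripped FBS, added compounds 5 hr later, incubated 24 hr, and read luminescence with ONE-Glo reagent.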

[7] = target: Nuclear receptor subfamily 1 group I member 2 (Rattus norvegicus) (UniProt Q9R1A7); assay: Rat pregnane X receptor (rPXR) activation by small molecules, qHTS assay (AID 1346983); details: rPXR luciferase reporter cells, One-Glo luminescence, 24 h; stronger effect = higher value; note: nearly all actives have a fitted effect of over 20% in size
Procedure, shortened: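 Luminescent readout (One-Glo luciferase, 30 min room temperature) followed 24 hr compound treatment at 37 C of rPXR cells plated 2,000 per well and preincubated 5hr; qHTS format with compounds delivered in DMSO.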

[8] = target: Nuclear receptor subfamily 1 group I member 2 (Homo sapiens) (UniProt O75469); assay: Human pregnane X receptor (PXR) activation by small molecules, qHTS assay (AID 1346985); note: nearly all actives have a fitted effect of over 40% in size
Procedure, shortened: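 DPX-2 cells (HepG2 co-transfected with a PXR response element and a CYP3A4-promoter luciferase construct) were seeded at 2,000 per well, rested 5 hr at 37C, then exposed to DMSO-dissolved compounds for 24 hr. Activation was read as luciferase luminescence.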

[9] = target: Cytochrome P450 2D6 (Homo sapiens) (UniProt P10635); assay: Cytochrome P450 Family 2 Subfamily D Member 6 (CYP2D6) small molecule antagonists: luciferase reporter qHTS assay (AID 1671196); note: nearly all actives have a fitted effect of over 50% in size; note: potency is the fitted concentration of half-maximal effect; for activity change, negative = inhibition: series mostly up to about 120 µM
Procedure, shortened: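 Luminescence (RLU), read 20 min after detection reagent, indicated CYP2D6 conversion of proluciferin to luciferin during a 1 h NADPH-dependent reaction at room temperature.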

[10] = target: Cytochrome P450 2C19 (Homo sapiens) (UniProt P33261); assay: Cytochrome P450 Family 2 Subfamily C Member 19 (CYP2C19) small molecule antagonists: luciferase reporter qHTS assay (AID 1671197); note: nearly all actives have a fitted effect of over 65% in size; note: potency is the fitted concentration of half-maximal effect; for activity change, negative = inhibition: series mostly up to about 120 µM
Procedure, shortened: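 CYP2C19 P450-Glo, 1536-well qHTS. Cpd + enzyme/proluciferin substrate 10 min RT; + NADPH regen, 37C 1 h; stop with luciferin detection reagent, 20 min RT, luminescence (RLU). Pos ctrl ketoconazole.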

[11] = target: Cytochrome P450 2C9 (Homo sapiens) (UniProt P11712); assay: Cytochrome P450 Family 2 Subfamily C Member 9 (CYP2C9) small molecule antagonists: luciferase reporter qHTS assay (AID 1671198); note: nearly all actives have a fitted effect of over 50% in size; note: potency is the fitted concentration of half-maximal effect; for activity change, negative = inhibition: series mostly up to about 120 µM
Procedure, shortened: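 Enzyme-substrate mix preincubated with compound 10 min at room temperature; reaction started with NADPH regeneration solution, 1 h 37C. Luminescent luciferin product read after 20 min detection reagent.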

[12] = target: Cytochrome P450 1A2 (Homo sapiens) (UniProt P05177); assay: Cytochrome P450 Family 1 Subfamily A Member 2 (CYP1A2) small molecule antagonists: luciferase reporter qHTS assay (AID 1671199); note: nearly all actives have a fitted effect of over 50% in size; note: potency is the fitted concentration of half-maximal effect; for activity change, negative = inhibition: series mostly up to about 120 µM
Procedure, shortened: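 CYP1A2 turnover of a luminogenic substrate was quantified after 1 h with NADPH regeneration at room temperature. Furafylline served as positive control.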

[13] = target: Voltage-gated inwardly rectifying potassium channel KCNH2 (Homo sapiens) (UniProt Q12809); assay: Human Ether-a-go-go-Related Gene (hERG) channel small molecule antagonists: fluorescence cell-based qHTS assay (AID 1671200)
Procedure, shortened: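 Channel function was assessed by thallium flux. Cells seeded the previous day and kept at 37 C took up FluxOR II dye over 1 h in the dark at room temperature, then sat another 10 min before stimulation.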

[14] = target: Cytochrome P450 3A4 (Homo sapiens) (UniProt P08684); assay: Cytochrome P450 Family 3 Subfamily A Member 4 (CYP3A4) small molecule antagonists: luciferase reporter qHTS assay (AID 1671201); note: nearly all actives have a fitted effect of over 50% in size; note: potency is the fitted concentration of half-maximal effect; for activity change, negative = inhibition: series mostly up to about 120 µM
Procedure, shortened: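 Compounds in DMSO were pin-transferred onto CYP3A4 enzyme-substrate mix and held 10 min at room temperature. NADPH regenerating solution started the reaction for 1 h; luciferin detection reagent stopped it, and luminescence was read after 20 min.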

Sequence of Nuclear receptor subfamily 1 group I member 2 (Rattus norvegicus) (Q9R1A7 whole entry, looked up): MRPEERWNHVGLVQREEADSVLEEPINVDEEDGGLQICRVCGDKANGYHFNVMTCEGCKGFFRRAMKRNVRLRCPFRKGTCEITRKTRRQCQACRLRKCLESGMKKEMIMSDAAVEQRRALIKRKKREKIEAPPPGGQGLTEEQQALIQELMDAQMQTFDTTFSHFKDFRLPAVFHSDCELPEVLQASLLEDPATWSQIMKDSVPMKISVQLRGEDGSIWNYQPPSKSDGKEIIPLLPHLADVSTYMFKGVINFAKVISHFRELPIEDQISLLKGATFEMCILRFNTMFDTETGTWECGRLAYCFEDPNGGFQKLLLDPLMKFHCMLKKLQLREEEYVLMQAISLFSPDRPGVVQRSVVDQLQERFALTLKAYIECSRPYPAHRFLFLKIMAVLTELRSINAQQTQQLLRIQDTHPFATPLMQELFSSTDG
Sequence of Cytochrome P450 2D6 (Homo sapiens) (P10635 whole entry, looked up): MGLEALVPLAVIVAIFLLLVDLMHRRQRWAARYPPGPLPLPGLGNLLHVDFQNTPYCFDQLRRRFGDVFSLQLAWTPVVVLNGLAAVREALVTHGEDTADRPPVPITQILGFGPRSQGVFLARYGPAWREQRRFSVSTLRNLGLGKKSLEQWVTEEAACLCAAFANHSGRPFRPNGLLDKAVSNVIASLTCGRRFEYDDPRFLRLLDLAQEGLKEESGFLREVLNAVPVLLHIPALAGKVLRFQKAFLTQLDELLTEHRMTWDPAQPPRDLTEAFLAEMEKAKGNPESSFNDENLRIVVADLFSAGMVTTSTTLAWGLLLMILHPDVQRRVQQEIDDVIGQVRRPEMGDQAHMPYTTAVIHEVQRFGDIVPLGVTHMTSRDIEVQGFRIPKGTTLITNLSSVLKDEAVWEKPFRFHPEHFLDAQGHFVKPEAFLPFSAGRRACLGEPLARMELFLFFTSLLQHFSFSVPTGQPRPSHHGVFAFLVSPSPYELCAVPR
Sequence of Cytochrome P450 2C19 (Homo sapiens) (P33261 whole entry, looked up): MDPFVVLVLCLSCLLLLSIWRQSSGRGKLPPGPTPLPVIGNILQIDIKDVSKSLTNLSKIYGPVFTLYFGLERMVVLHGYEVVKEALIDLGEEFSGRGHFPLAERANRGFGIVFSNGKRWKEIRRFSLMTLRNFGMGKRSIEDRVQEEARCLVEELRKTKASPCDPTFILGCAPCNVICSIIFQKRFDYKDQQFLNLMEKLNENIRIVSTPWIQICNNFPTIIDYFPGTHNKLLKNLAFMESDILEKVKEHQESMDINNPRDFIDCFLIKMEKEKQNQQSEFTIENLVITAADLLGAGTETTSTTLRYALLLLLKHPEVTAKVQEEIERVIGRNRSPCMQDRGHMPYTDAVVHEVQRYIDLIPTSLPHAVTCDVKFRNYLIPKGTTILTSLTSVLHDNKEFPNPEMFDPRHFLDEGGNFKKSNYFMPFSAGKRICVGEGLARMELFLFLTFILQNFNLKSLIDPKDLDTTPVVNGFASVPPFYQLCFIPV
Sequence of Cytochrome P450 3A4 (Homo sapiens) (P08684 whole entry, looked up): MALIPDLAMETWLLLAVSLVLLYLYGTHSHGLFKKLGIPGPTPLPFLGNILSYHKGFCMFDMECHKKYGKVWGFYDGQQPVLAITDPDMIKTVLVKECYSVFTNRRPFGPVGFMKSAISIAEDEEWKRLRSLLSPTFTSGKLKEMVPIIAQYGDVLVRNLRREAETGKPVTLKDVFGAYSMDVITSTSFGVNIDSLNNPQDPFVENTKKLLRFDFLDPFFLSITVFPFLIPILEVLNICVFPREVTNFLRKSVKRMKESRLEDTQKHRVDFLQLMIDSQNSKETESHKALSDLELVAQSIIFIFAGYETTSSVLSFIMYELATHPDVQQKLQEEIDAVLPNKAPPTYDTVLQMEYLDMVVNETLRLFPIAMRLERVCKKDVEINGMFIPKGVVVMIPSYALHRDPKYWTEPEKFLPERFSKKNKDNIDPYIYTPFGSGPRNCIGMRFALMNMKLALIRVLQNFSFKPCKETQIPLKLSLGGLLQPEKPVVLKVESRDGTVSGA
Sequence of Cytochrome P450 1A2 (Homo sapiens) (P05177 whole entry, looked up): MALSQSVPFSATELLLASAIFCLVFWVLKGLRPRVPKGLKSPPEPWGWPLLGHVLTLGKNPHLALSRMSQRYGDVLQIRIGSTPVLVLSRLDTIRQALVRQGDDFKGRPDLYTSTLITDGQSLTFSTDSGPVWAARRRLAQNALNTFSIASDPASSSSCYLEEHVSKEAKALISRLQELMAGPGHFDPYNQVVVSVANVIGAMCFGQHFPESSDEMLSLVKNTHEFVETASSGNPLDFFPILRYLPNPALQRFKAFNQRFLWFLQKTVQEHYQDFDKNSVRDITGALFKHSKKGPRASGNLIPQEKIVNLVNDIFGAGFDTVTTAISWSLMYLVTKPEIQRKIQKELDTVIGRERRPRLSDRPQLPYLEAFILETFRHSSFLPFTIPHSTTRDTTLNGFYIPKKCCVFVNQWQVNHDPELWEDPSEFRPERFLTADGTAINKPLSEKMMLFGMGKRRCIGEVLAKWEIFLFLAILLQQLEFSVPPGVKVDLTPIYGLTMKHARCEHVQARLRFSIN
Sequence of Nuclear receptor subfamily 1 group I member 2 (Homo sapiens) (O75469 whole entry, looked up): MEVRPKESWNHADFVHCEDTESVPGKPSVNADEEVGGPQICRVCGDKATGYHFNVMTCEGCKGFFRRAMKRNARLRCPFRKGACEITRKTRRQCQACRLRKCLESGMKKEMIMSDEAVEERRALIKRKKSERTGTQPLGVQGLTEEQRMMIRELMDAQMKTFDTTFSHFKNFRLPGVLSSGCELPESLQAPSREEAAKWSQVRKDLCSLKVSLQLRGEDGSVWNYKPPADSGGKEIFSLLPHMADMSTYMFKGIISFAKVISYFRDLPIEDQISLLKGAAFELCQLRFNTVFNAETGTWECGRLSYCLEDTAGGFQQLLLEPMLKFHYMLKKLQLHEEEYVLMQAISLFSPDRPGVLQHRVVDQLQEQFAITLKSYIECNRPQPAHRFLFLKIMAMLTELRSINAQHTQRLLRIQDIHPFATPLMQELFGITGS
Sequence of Voltage-gated inwardly rectifying potassium channel KCNH2 (Homo sapiens) (Q12809 whole entry, looked up): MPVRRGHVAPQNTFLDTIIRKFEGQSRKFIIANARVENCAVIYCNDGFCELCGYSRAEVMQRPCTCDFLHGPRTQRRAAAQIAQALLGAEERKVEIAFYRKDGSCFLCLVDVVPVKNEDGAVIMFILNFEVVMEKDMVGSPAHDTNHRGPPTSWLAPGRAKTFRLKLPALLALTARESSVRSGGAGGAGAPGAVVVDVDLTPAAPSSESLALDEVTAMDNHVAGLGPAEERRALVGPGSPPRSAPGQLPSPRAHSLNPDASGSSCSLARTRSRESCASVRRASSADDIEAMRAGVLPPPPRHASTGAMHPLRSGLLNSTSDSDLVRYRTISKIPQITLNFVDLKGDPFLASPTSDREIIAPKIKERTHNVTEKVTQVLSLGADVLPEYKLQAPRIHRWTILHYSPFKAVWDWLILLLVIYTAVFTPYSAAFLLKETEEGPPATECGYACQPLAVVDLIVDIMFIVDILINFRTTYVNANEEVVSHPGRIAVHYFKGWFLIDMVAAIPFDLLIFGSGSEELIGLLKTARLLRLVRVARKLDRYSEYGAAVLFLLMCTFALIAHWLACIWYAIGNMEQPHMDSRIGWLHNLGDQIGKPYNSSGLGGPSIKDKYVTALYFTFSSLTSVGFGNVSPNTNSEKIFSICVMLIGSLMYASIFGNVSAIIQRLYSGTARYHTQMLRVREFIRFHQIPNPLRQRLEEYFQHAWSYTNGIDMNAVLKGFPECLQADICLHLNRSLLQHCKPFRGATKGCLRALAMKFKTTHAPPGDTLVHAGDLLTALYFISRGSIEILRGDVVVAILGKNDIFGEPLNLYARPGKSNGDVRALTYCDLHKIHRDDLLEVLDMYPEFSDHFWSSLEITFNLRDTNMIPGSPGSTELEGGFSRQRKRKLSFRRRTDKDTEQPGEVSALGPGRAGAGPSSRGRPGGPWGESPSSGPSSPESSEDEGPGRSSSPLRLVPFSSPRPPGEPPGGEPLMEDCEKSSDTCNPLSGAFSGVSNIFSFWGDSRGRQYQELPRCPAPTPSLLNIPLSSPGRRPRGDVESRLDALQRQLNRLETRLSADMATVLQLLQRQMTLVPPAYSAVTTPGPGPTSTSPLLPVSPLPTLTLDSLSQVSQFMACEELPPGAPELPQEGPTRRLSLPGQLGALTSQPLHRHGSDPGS
Sequence of Cytochrome P450 2C9 (Homo sapiens) (P11712 whole entry, looked up): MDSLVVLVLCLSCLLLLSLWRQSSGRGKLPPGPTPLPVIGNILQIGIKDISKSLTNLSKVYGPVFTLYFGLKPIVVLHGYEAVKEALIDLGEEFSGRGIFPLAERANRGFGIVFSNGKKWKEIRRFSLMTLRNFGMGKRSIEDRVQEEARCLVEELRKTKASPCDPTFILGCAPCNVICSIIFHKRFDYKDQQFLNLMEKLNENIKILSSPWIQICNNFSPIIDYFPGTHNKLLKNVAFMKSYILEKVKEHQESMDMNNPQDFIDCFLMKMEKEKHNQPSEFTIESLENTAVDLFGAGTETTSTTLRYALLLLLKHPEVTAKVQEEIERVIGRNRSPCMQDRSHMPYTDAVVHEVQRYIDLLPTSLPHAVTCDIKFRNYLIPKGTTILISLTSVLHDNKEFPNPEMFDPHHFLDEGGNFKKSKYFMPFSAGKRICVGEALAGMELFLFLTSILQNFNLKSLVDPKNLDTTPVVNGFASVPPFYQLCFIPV

CCOc1ccccc1C(N)=O
Potency [1]: inactive | Potency [2]: inactive | Potency [3]: inactive | Potency [4]: inactive | Potency [5]: inactive | Potency [6]: inactive | max activation [7]: -0.87% (inactive) | Potency [8]: inactive | Potency [9]: inactive | Potency [10]: 20 µM (active) and inactive | Potency [11]: inactive | Potency [12]: 31.8 µM (active) and 17.4 µM (active) | Potency [13]: inactive | Potency [14]: inactive

COc1ccc(CCN2CCC(Nc3nc4ccccc4n3Cc3ccc(F)cc3)CC2)cc1
Potency [1]: 3.94 µM (active) and 13.3 µM (active) | Potency [2]: 7.86 µM (active) | Potency [3]: 7.86 µM (active) and 23.7 µM (active) | Potency [4]: 11.1 µM (active) | Potency [5]: 8.82 µM (active) and 29.8 µM (active)

CC[C@H]1CN2CCc3cc(OC)c(OC)cc3[C@@H]2C[C@@H]1C[C@H]1NCCc2cc(OC)c(OC)cc21
Potency [1]: 24.4 nM (active) and 10.6 nM (active) | Potency [2]: inactive | Potency [3]: 27.4 nM (active) and 13.3 nM (active) | Potency [4]: 30.7 µM (active) and inactive | Potency [5]: 48.7 nM (active) and 16.8 nM (active) | Potency [6]: 19.4 nM (active) and 8.4 nM (active) | max activation [7]: -15.9% (inactive) | Potency [8]: inactive | Potency [9]: 40.1 µM (active) | Potency [11]: inactive | Potency [12]: inactive

CCCCCCCCCCCCCCCCCl
activity change, negative = cytotoxicity [1]: 0.261% [at 19 µM] (inactive) | caspase activation [2]: -0.588% [at 19 µM] (inactive) | activity change, negative = cytotoxicity [3]: -2.27% [at 19 µM] (inactive) | caspase-3/7 activation [4]: -1.24% [at 19 µM] (inactive) | activity change, negative = cytotoxicity [5]: -0.832% [at 19 µM] (inactive) | activation [6]: -2.47% [at 19 µM] (inactive) | activity change, negative = inhibition [9]: 0.322% [at 23.6 µM] (inactive) | activity change, negative = inhibition [10]: -0.542% [at 23.6 µM] (inactive) | activity change, negative = inhibition [11]: 1.72% [at 23.6 µM] (inactive) | Potency [12]: inactive | activity change, negative = inhibition [13]: -0.466% [at 15.8 µM] (inactive) | activity change, negative = inhibition [14]: 3.48% [at 23.6 µM] (inactive)

N[C@@H]1CONC1=O
Potency [1]: inactive | Potency [2]: inactive | Potency [3]: inactive | Potency [4]: inactive | Potency [5]: inactive | Potency [6]: inactive | max activation [7]: -2.48% (inactive) | Potency [8]: inactive | Potency [9]: inactive | Potency [10]: inactive | Potency [11]: inactive | Potency [12]: inactive | Potency [13]: inactive | Potency [14]: inactive

Cc1occc(=O)c1OC(=O)C(C)C
Potency [1]: inactive | Potency [2]: inactive | Potency [3]: inactive | Potency [4]: inactive | Potency [5]: inactive | Potency [6]: inactive | Potency [9]: inactive | Potency [10]: inactive | Potency [11]: inactive | Potency [12]: inactive | Potency [13]: inactive | Potency [14]: inactive

NCCO
Potency [1]: inactive | Potency [2]: inactive | Potency [3]: inactive | Potency [4]: inactive | Potency [5]: inactive | Potency [6]: 27.3 µM (active) | Potency [9]: inactive and 5.03 µM (active) | Potency [10]: inactive and 11.2 µM (active) | Potency [11]: inactive and 31.7 µM (active) | Potency [12]: 9.47 µM (active) | Potency [13]: inactive | Potency [14]: inactive

Cc1cc(C(C)(C)C)c(O)c(C(C)(C)C)c1
Potency [1]: inactive | Potency [2]: inactive | Potency [3]: inactive | Potency [4]: inactive | Potency [5]: inactive | Potency [6]: inactive | Potency [9]: inactive | Potency [10]: inactive | Potency [11]: 35.7 µM (active) and inactive | Potency [12]: inactive | Potency [13]: inactive | Potency [14]: inactive

CC(C)(O)CCC(C)(C)O
Potency [1]: inactive | Potency [2]: inactive | Potency [3]: inactive | Potency [4]: inactive | Potency [5]: inactive | Potency [6]: inactive | Potency [9]: inactive | Potency [10]: inactive | Potency [11]: inactive | Potency [12]: inactive | Potency [13]: inactive | Potency [14]: inactive

Cc1c2oc3c(C)ccc(C(=O)N[C@@H]4C(=O)N[C@H](C(C)C)C(=O)N5CCC[C@H]5C(=O)N(C)CC(=O)N(C)[C@@H](C(C)C)C(=O)O[C@@H]4C)c3nc-2c(C(=O)N[C@@H]2C(=O)N[C@H](C(C)C)C(=O)N3CCC[C@H]3C(=O)N(C)CC(=O)N(C)[C@@H](C(C)C)C(=O)O[C@@H]2C)c(N)c1=O (I: T[dV]P[Sar][NMeV] / II: T[dV]P[Sar][NMeV]; ester I:1-I:C, II:1-II:C; linker I:N-II:N via Actinocin(9to1))
Potency [1]: 29.8 nM (active) and 47.3 nM (active) | Potency [2]: 13.3 nM (active) and 18.8 nM (active) | Potency [3]: 375 nM (active) and 188 nM (active) | Potency [4]: 188 nM (active) and 335 nM (active) | Potency [5]: 29.8 µM (active) and 15 µM (active) | Potency [6]: inactive | Potency [8]: inactive | Potency [9]: inactive | Potency [10]: inactive | Potency [11]: inactive | Potency [12]: inactive | Potency [13]: inactive | Potency [14]: inactive

CCn1c2ccccc2c2cc(N)ccc21
Potency [1]: inactive | Potency [2]: inactive | Potency [3]: 53.9 µM (active) and inactive and 43.3 µM (active) | Potency [4]: inactive | Potency [5]: inactive and 30.6 µM (active) | Potency [6]: 5.39 µM (active) and 30.6 µM (active) and inactive | Potency [9]: 703 nM (active) and 3.99 µM (active) and 10 µM (active) | Potency [10]: 4.43 µM (active) and 31.7 µM (active) and 12.6 µM (active) | Potency [11]: 12.5 µM (active) and 31.7 µM (active) and 28.3 µM (active) | Potency [12]: 626 nM (active) and 2.24 µM (active) and 5.03 µM (active) | Potency [13]: inactive | Potency [14]: 1.77 µM (active) and 5.64 µM (active) and 31.7 µM (active)

CC(C)(C)NCC(O)c1cc(O)cc(O)c1 (centres undefined)
Potency [1]: inactive | Potency [2]: inactive | Potency [3]: inactive | Potency [4]: inactive | Potency [5]: inactive | Potency [6]: inactive | max activation [7]: 3.93% (inactive) | Potency [8]: inactive | Potency [9]: 38.9 µM (active) | Potency [10]: inactive | Potency [12]: inactive | Potency [13]: inactive | Potency [14]: inactive

COC(=O)/C=C/c1ccccc1
Potency [1]: inactive | Potency [2]: inactive | Potency [3]: inactive | Potency [4]: inactive | Potency [5]: inactive | Potency [6]: inactive | Potency [9]: 35.6 µM (active) and inactive | Potency [10]: inactive | Potency [11]: inactive | Potency [12]: 15.9 µM (active) and 28.3 µM (active) | Potency [13]: inactive | Potency [14]: inactive
